CHT allo act = allosterically activates the human high affinity choline transporter; Q9GZV3; 0.49% of 310,000 active; CHT-expressing cells, membrane potential dye, choline EC20; active compounds read high; LV-AA mutant CHT in HEK293 cells; B-score at 10 µM; AID 488977;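 active = initial fluorescence not abnormally high and integrated response B-score, plate-corrected, over 3 SD above library mean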
ALR inh = human ALR oxidase inhibition via reduced H2O2; inhibition, % (no concentration beside the values); purified ALR, DTT oxidation, H2O2 HRP-luminol luminescence; 3.8% of 290,000 active; AID 485317; P55789;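 active = mean replicate inhibition above about 79%, with every replicate also reaching it, limit read from the data; inconclusive = only one of the two criteria met; inactive = mean below limit and not every replicate reaching it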
AI-2 QS modul = modulates the Vibrio harveyi AI-2 quorum sensing system; activity change, % at 7.5 µM; 0.4% of 300,000 active; AID 2094; Vibrio harveyi JMH597 AI-2 luminescence/OD600 ratio, 9 h; active compounds read low; strain lacks LuxN and CqsS sensors; 0 = neutral-control median; in the data active = activity change below about -75%, passing the limit was not always enough; inconclusive = no clear call, values can overlap the other calls;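 note: luminescence divided by OD600 gain over 9 h not by final OD600 alone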
PREPL inhibitor = human PREPL enzyme inhibition; inhibition, % at 5.96 µM; 0.68% of 320,000 active; recombinant PREPL, fluorescence polarization activity-based probe; AID 2751; in the data active = inhibition above about 43%
Target sequence (Q4J6C6 whole entry, looked up): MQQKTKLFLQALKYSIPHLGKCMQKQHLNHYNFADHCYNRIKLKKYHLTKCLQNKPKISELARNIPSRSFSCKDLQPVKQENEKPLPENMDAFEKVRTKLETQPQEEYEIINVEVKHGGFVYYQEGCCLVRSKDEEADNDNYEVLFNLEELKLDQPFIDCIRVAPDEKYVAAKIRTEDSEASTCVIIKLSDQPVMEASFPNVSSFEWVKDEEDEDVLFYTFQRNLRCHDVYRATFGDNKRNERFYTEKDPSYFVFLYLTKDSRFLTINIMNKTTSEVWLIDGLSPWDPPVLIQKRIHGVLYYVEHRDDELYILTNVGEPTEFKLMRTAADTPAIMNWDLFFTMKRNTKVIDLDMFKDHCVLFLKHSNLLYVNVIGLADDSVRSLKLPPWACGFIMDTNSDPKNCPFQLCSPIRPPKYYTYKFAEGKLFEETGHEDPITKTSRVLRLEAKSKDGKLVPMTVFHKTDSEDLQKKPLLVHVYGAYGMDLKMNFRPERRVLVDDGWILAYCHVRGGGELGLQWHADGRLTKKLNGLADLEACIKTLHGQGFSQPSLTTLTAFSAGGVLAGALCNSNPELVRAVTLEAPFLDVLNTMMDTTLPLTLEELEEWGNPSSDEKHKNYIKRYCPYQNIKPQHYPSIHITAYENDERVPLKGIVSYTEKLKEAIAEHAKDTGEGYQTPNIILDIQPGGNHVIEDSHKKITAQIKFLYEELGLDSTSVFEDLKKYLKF
CHT inh = inhibitors of human choline transporter CHT; CHT-expressing cells, membrane potential dye, choline response; active compounds read low; B-score at 10 µM; 0.86% of 310,000 active;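 active = B-score over 3 SD under the library average, and starting fluorescence ratio not unusually high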;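 note: choline stimulus applied at its EC90 after an EC20 pre-addition; B-score computed on integrated fluorescence ratio after choline addition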
Of the large screens only hits and unclear results are named; the others gave an inactive call. This is a sample that favours compounds with a hit; in the whole collection about 5% have one here.

CCC1CCC(N2CCN(c3cccc(OC)c3)CC2)CC1 (stereo not given)	none (no result: PREPL inhibitor)
COc1ccc(NC2CCCN(C(=O)c3ccc4nccnc4c3)C2)cc1OC (stereo not given)	ALR inh 96
O=C(c1cc2ccccc2o1)N1CCN(c2ncccn2)CC1	none (no result: CHT allo act, AI-2 QS modul, CHT inh)
Clc1ccc(C2=CSC3=NCCN23)cc1Cl	ALR inh 97
COc1ccc(Cn2nnnc2C(C(C)C)N2CCN(c3ccccc3OC)CC2)cc1 (stereo not given)	none (no result: ALR inh)
Cc1ccc(SCC(=O)Nc2ccc(S(=O)(=O)Nc3ncccn3)cc2)cc1	ALR inh 90
S=C(NCc1ccc(Cl)cc1)NCc1ccccn1	none (no result: ALR inh)
O=C(c1cnn(C(=O)c2cccc(S(=O)(=O)N3CCOCC3)c2)c1)c1ccccc1O	ALR inh 90
N#Cc1c2n(c3c(=O)n(Cc4ccccc4)cnc13)CCCC2	ALR inh 84
COc1ccc(OC)c(/C=N/NC(=O)c2ccc3nc[nH]c3c2)c1	none
C=CCn1c(CCCNC(=O)C(C)(C)C)nc2ccccc21	none
Cc1sc(NC(=O)C2CSC3(C)CCC(=O)N23)nc1-c1ccc(F)cc1 (stereo not given)	none
O=S(=O)(c1ccc(Br)cc1)N1CCN=C1SCc1cccnc1	ALR inh inconclusive
COc1ccc(/C=N/NC(=O)C2C3CCCCC32C)cc1OC (stereo not given)	none
CCOC(=O)Nc1sc(C)nc1-c1ccccc1	none
CCOc1cc(/C=C2/C(=N)N3OC(C)=CC3=NC2=O)ccc1OCCOc1ccccc1	none
CCCN1Cc2cccc(C(=O)Nc3ccc(-c4nc5ccccc5[nH]4)cc3)c2C1=O	none
O=C(CCCc1c[nH]c2ccccc12)NCc1cccs1	ALR inh 90
Cc1c(N=Cc2ccc[nH]2)c(=O)n(-c2ccccc2)n1C	ALR inh 97.0
CC(OC(=O)C1CCCC1)C(=O)Nc1ccc(S(N)(=O)=O)cc1 (stereo not given)	none (no result: ALR inh)
CC(C)c1ccc(NC2CCCN(C(=O)CN3C(=O)CSC3=O)C2)cc1 (stereo not given)	ALR inh 98
CN(C)c1ccc(/C=N/NC(=O)Cn2nnc3ccccc32)cc1	ALR inh 99
CCOC(=O)N1CCC(NC(=O)CSCc2nc(-c3cccc(OC)c3)oc2C)CC1	ALR inh 99
COc1ccccc1/C=C/C(=O)N1CCC(c2ccccc2)C1 (stereo not given)	none
COc1ccc(N2C(=O)CSC2c2ccccc2)cc1 (stereo not given)	ALR inh 97
Cc1ccc(C(=O)NCC(=O)OC(C)C(=O)Nc2ccc(N(C)C)cc2)s1 (stereo not given)	ALR inh 99
CC(NC(=O)c1ccc(S(=O)(=O)C(F)F)cc1)c1ccccc1 (stereo not given)	none (no result: ALR inh)
COc1ccccc1NC(=O)COC(=O)c1ccc([N+](=O)[O-])s1	AI-2 QS modul -87 (no result: ALR inh)
CCCCCC(=O)N/N=C/c1cc(Br)c(O)c(OC)c1	ALR inh 99.3
CC(C)Cn1c(SCc2nnc(-c3cccs3)o2)nc(O)cc1=O	ALR inh 98
COc1cc(/C=N/NC(=O)c2ccc(CSc3nc4ccccc4[nH]3)cc2)ccc1O	ALR inh 98.9
O=[N+]([O-])c1cccc(-c2nnc3ccc4ccccc4n23)c1	none
COc1cc(OC)cc(C(=O)NCC(=O)OCc2nc3ccccc3s2)c1	none
O=C(Nc1ccc2c(c1)OCO2)NC1(C(F)(F)F)Oc2ccccc2O1	none
O=C(NC1CC2CCCC(C1)N2C(=S)Nc1ccccc1)C1CC1 (stereo not given)	none
O=c1c2ccccc2nc(COc2ccccc2)n1/N=C/c1c[nH]c2ccccc12	none (no result: ALR inh)
Cc1ccc(NNC(=O)c2ccno2)c(C)c1	ALR inh 99
CC(=O)Nc1ccc2c(c1)ncn2-c1ccccc1	none
COc1ccc(N2CCN(C(=O)CCNS(=O)(=O)c3ccccc3)CC2)cc1	ALR inh 98
COc1cccc(N2CCC(N3CCN(C)C(CCO)C3)CC2)c1 (stereo not given)	ALR inh 94
Cc1occc1C(=O)NCc1ccccn1	ALR inh 82
COc1cccc(C(=O)Nc2nnc(S(=O)(=O)N(C)Cc3ccc(F)cc3)s2)c1	ALR inh 84
Cc1ccc(NC2=C(Cl)C(=O)OC2OC(=O)c2ccco2)c(C)c1 (stereo not given)	ALR inh 99
COCCCC1CCN(C(=O)C2CCC(=O)N(CC3CCCCC3)C2)CC1 (stereo not given)	none (no result: PREPL inhibitor)
CC1CCCCN1S(=O)(=O)c1ccc2c(c1)CCN2C(=O)C1CC1 (stereo not given)	none
Cc1ccc(SC[C@H](c2ccccc2)N2CCN(CC(C)C)CCC2=O)cc1	none (no result: CHT allo act, ALR inh, PREPL inhibitor, CHT inh)
C=CCn1c(Cc2csc(N)n2)nnc1SCC(=O)Nc1ccc(C(=O)OCC)cc1	none
COc1cc2c(cc1O)CCN(C(=O)CSc1nncn1C)[C@@H]2C	ALR inh 81.7 (no result: CHT allo act, AI-2 QS modul, CHT inh)
CCCCCC1CCC(c2n[nH]c(=S)n2C)CC1 (stereo not given)	none
CN1CCc2cccc3c2C1Cc1ccc(O)c(O)c1-3 (stereo not given)	ALR inh 98
Cn1cc(SCC(=O)NCC2CCCO2)c2ccccc21 (stereo not given)	ALR inh 97.4
CC(=O)/C(=N/Nc1ccccc1)N1CCOCC1	ALR inh 99
CCOC(=O)c1c(-c2ccc(C)cc2)csc1NC(=O)CCN1CC(C)OC(C)C1 (stereo not given)	ALR inh 97
COc1ccc(-n2c(Cc3ccccc3)nnc2SCc2ccc([N+](=O)[O-])cc2)cc1	none
O=C(Nc1ccc(C(=O)OC2CCCCC2)cc1)c1ccncc1	none (no result: AI-2 QS modul)
CC(C)OCCCn1c(-c2ccco2)nc2nc3ccccc3nc21	ALR inh 98
O=C1CC(N2CCN(C/C=C/c3ccccc3)CC2)C(=O)N1Cc1cccs1 (stereo not given)	none
CC(C)(C)C1CCCCC1NC(=O)c1ccncc1 (stereo not given)	none (no result: PREPL inhibitor)
COc1ccc(CCN2CC(C(=O)OCC(=O)NC(C)c3cccc(Cl)c3)CC2=O)cc1OC (stereo not given)	none (no result: CHT allo act, ALR inh, AI-2 QS modul, CHT inh)
O=C(Nc1ccccc1C(=O)O)c1cc(S(=O)(=O)Nc2cccc(F)c2)ccc1Cl	none
Cc1onc(-c2c(F)cccc2Cl)c1C(=O)NC1CC1	none
O=C(N[C@H](C(=O)O)c1ccccc1)C1CCC(Cn2nnc3ccccc3c2=O)CC1 (stereo not given in full)	none
COc1cccc(-c2nc(CS(=O)(=O)CC(=O)Nc3ccccc3C)c(C)o2)c1	none
Cc1cccc(C(=O)N2CCCC(Nc3ccc(C)c(C)c3)C2)n1 (stereo not given)	ALR inh 99
O=S(=O)(c1ccc2ccccc2c1)N1CCN(CCO)CC1	none (no result: ALR inh)
CCOc1ccccc1CN1CCNC(=O)C1CC(=O)NCc1cc(C)n(C)n1 (stereo not given)	none
COc1ccc(-n2c(C)c(C)c3c(NCCCO)ncnc32)cc1	none (no result: PREPL inhibitor)
COCCCN(Cc1ccco1)C(=O)Cn1ncc2c(=O)oc3ccc(C)cc3c21	none
Cc1ccccc1NS(=O)(=O)c1cccc2nonc12	ALR inh 96
COc1cc(/C=N/Nc2ccc(S(N)(=O)=O)cc2)cc(OC)c1OC	ALR inh 92.8
Cc1ccc(NC(=S)NNC(=O)Cn2nc([N+](=O)[O-])cc2C)cc1	ALR inh 84.7
CC(/C=N/NC(=O)CCn1nnc2ccccc21)=C\c1ccccc1	none
CC(C)COc1ccc(-c2nn(-c3ccccc3)cc2/C=C2/SC(=S)N(CC(=O)O)C2=O)cc1	ALR inh 97
COc1cccc(-c2nc(CS(=O)(=O)CC(=O)NC3CCCC3)c(C)o2)c1	ALR inh 98

Screening data (PubChem)
